# Measured values from PubChem BioAssay (NCATS).
# Records with an inconclusive call do not appear. Entries that show only a call come without a potency. Calls of active or inactive are those of the source. Unless noted, calls follow the shape of the dose curve; as a rule, active = well fitted curve in the direction sought with a large enough effect; inconclusive = small, poorly fitted or top-dose-only effect, or another doubt; inactive = no such curve, though single readings can be large; an effect the other way counts as inactive or inconclusive.
# Tests used:
# [1] = biological target: Luciferin 4-monooxygenase (Photinus pyralis) (UniProt P08659); assay: Primary firefly luciferase (FLuc) qHTS assay for identification of artifact compounds. (AID 1845220); also: nearly all actives have a fitted effect of over 60% in size
# Method in brief: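 Cell-free, 1536-well qHTS. Buffer pH 7.6 with 0.01% Tween-20 and 0.05% BSA; 10 uM D-luciferin, 10 uM ATP; 10 nM P. pyralis luciferase; luminescence after 5 min.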
# [2] = tested on: Nanoluciferase (engineered Oplophorus gracilirostris luciferase); assay: Primary Nanoluciferase (NLuc) qHTS assay for identification of artifact compounds. (AID 1845222); also: series mostly up to about 54 µM
# Method in brief: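 Compounds are pinned into diluted (1:55) conditioned medium of NLuc-expressing S16 cells and held 15 min at room temperature protected from light. Nano-Glo substrate follows, and luminescence is read 5 min later.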
# [3] = Primary redox qHTS assay for identification of artifact compounds. (AID 1845223)
# Method in brief: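 Amplex Red (25 uM) and HRP (250 mU/mL) in HBSS, with compounds for 15 min, then 250 uM DTT for 30 min, room temperature, dark. Fluorescence 525/598 nm read; normalized to DMSO and 10 uM DA3003; Hill fit.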
# [4] = Primary fluorescence-based thiol-reactive (MSTI) qHTS assay for identification of artifact compounds. (AID 1845221); also: nearly all actives have a fitted effect of over 65% in size; also: potency is read from the fitted curve at half-maximal effect;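 as to activity change, negative = thiol reactive: series mostly up to about 54 µM; thiol-reactive compounds lower the probe fluorescence signal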
# Method in brief: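 Probe: MSTI 4 uM, PBS pH 7.4, 2% DMSO. Incubation 1 h, RT, light-protected. Readout fluorescence 525/598 nm.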
# [5] = qHTS drug screen for cell cycle checkpoint inhibitors in PARPi-resistant BRCA-mutant ovarian cancer cell lines. (AID 1963452; calls by dose curve); conditions: PEO1/OlaR viability, CellTiter-Glo luminescence, 96 h, stronger effect = lower value
# Method in brief: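 PEO1, PEO4 and PEO1/OlaR ovarian cancer cells, 600 per well, exposed 96 h at 37C to a dilution series. Viability read by CellTiter-Glo luminescence, normalized to DMSO and empty wells; activity summarized as Z-AUC.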
# [6] = biological target: Cytochrome P450 3A4 (Homo sapiens) (UniProt P08684); assay: qHTS for inhibitors of CYP3A4 against the NCATS DSHEA and TCM libraries (AID 1919971);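 also: inhibition lowers luminescence from luciferin made by CYP3A4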
# Chain of Cytochrome P450 3A4 (Homo sapiens) (P08684 whole entry, looked up): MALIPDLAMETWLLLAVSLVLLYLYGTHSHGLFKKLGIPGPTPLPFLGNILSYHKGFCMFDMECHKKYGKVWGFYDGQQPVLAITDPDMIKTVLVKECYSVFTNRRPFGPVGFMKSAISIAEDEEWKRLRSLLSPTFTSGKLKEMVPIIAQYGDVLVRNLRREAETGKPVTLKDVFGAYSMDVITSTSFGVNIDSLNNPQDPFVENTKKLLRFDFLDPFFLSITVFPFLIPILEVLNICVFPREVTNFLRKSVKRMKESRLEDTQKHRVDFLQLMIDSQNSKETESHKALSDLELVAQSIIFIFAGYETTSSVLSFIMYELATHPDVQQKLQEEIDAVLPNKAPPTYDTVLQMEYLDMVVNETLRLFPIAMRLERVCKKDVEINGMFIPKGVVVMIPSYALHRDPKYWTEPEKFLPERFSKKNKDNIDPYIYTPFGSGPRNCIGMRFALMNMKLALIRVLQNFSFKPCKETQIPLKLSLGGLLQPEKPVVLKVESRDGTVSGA
# Method in brief: (§1)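 Luminescent P450-Glo format: compounds preincubated 15 min with enzyme and luciferin substrate, reaction run 30-45 min after NADPH regeneration solution. Intraplate controls: ketoconazole for CYP3A4 and CYP2C19, sulfaphenazole for CYP2C9.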
# [7] = biological target: Cytochrome P450 2C9 (Homo sapiens) (UniProt P11712); assay: qHTS for inhibitors of CYP2C9 against the NCATS DSHEA and TCM libraries (AID 1919973);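 also: luminogenic pro-luciferin CYP2C9 substrate turned into luciferin with NADPH regeneration; series mostly up to about 34 µM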
# Chain of Cytochrome P450 2C9 (Homo sapiens) (P11712 whole entry, looked up): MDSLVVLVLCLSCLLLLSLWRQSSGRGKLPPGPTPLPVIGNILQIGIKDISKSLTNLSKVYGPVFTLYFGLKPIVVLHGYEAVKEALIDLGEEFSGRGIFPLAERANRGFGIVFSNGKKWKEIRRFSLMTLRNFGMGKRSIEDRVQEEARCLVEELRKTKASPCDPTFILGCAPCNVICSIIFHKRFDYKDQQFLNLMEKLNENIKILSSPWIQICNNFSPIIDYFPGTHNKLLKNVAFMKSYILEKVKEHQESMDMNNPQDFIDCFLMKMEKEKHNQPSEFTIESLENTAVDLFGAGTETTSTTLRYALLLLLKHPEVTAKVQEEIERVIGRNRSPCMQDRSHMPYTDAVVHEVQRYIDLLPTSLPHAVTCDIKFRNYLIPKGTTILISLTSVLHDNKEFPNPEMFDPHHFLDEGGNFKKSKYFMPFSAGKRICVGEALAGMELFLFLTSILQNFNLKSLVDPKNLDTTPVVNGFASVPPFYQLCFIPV
# Method in brief: as §1
# [8] = biological target: Cytochrome P450 2C19 (Homo sapiens) (UniProt P33261); assay: qHTS for inhibitors of CYP2C19 against the NCATS DSHEA and TCM libraries (AID 1919974);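 also: luminescence from luciferin released by CYP2C19 oxidation of a pro-luciferin substrate; potency is read from the fitted curve at half-maximal effect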
# Chain of Cytochrome P450 2C19 (Homo sapiens) (P33261 whole entry, looked up): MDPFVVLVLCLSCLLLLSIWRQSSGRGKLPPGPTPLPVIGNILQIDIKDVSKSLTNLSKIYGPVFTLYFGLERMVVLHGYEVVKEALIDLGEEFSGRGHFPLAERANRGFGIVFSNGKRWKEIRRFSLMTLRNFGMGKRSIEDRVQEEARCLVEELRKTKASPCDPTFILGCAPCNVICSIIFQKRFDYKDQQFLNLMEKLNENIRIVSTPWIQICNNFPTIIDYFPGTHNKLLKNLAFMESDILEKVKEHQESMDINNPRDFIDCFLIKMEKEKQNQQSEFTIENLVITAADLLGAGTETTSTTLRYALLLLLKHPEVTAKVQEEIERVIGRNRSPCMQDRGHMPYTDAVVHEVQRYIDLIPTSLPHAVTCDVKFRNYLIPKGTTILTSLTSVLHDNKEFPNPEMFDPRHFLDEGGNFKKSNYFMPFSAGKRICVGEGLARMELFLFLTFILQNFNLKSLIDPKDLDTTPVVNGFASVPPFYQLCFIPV
# Method in brief: as §1
# [9] = KB-3-1 P-gp reporter qHTS against the NCATS DSHEA and TCM libraries (AID 1919975)
# Method in brief: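 Cell viability qHTS: 500 KB-3-1 cells/well, substances in titration, ~72 h, 37C; luminescent CellTiter-Glo read.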
# [10] = KB-8-5-11 P-gp reporter qHTS against the NCATS DSHEA and TCM libraries (AID 1919977)
# Method in brief: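 Viability of drug-resistant KB-8-5-11 cells is measured by CellTiter-Glo luminescence following roughly 72 h treatment at 37C. Substances were titrated, with bortezomib as intraplate control.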
# [11] = qHTS Counterscreen for compound interference against the NCATS DSHEA and TCM libraries (AID 1919978); conditions: firefly luciferase detection reagent interference, luminescence;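 also: compounds preincubated with 1 µM D-luciferin or buffer before detection reagent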
# Method in brief: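 Interference check: test samples were incubated with D-luciferin (final 1 uM) or buffer only for 15 min, room temperature, in a qHTS titration up to 39.8 uM, then developed with detection reagent and read by luminescence.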
# [12] = Dual reporter qHTS for agonist of Pregnane X Receptor (hPXR) against the NCATS DSHEA and TCM libraries: Fluorescence readout (AID 1920058)
# Method in brief: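 hPXR-Luc HepG2 cells, 2000/well in charcoal-stripped serum, attached 5 h, dosed for ~24 h at 37 °C. Fluorescence read is CellTiter-Fluor viability (Ex/Em 405/540 nm); rifampicin positive, tetraoctyl ammonium bromide (92 µM) cytotoxicity controls.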
# [13] = biological target: Nuclear receptor subfamily 1 group I member 2 (Homo sapiens) (UniProt O75469); assay: Dual reporter qHTS for agonist of Pregnane X Receptor (hPXR) against the NCATS DSHEA and TCM libraries: Luminescence readout (AID 1920059)
# Chain of Nuclear receptor subfamily 1 group I member 2 (Homo sapiens) (O75469 whole entry, looked up): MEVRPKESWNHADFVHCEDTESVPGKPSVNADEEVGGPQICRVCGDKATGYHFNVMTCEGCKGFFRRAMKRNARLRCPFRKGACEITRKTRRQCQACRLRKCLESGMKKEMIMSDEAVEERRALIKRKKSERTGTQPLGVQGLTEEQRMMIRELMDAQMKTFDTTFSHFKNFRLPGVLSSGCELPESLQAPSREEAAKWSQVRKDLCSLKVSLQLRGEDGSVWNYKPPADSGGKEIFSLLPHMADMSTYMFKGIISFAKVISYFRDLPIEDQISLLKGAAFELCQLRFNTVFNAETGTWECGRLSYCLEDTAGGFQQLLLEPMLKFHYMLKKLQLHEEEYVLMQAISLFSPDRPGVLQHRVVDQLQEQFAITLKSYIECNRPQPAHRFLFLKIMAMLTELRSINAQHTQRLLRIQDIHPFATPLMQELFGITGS
# Method in brief: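 Luminescent PXR reporter read (ONE-Glo) after a CellTiter-Fluor viability read, following 24 h, 37C treatment of HepG2 cells stably carrying hPXR-Luc.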
# [14] = biological target: Nuclear receptor subfamily 1 group I member 2 (Homo sapiens) (UniProt O75469); assay: Dual reporter qHTS for antagonist of Pregnane X Receptor (hPXR) against the NCATS DSHEA and TCM libraries: Luminescence Readout (AID 1920060);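 also: HepG2 cells carrying hPXR luciferase reporter stimulated with rifampicin at 2 µM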
# Method in brief: (§2)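 Antagonist mode: rifampicin 2 uM final co-added with compounds to hPXR-LucHepG2 cells for 24 h at 37C. Viability by CellTiter-Fluor, Ex/Em 405/540 nm, 1 h; reporter by ONE-Glo luminescence.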
# [15] = Dual reporter qHTS for antagonist of Pregnane X Receptor (hPXR) against the NCATS DSHEA and TCM libraries: Fluorescence Readout (AID 1920061)
# Method in brief: as §2
smiles,measurement,setting,value
CCC1NC(=O)C2C(Cl)C(Cl)CN2C(=O)C(C(C)O)NC(=O)CC(c2ccccc2)NC(=O)C(CO)NC1=O (centres undefined),Potency,[1],inactive
same,outcome,[2],inactive
same,outcome,[3],inactive
COC1CC(OC2CCC3(C)C(CCC4C3CCC3(C)C(C5=CC(=O)OC5)C(OC(C)=O)CC43O)C2)OC(C)C1OC1OC(CO)C(O)C(O)C1O (centres undefined),Potency,[1],inactive
same,outcome,[2],inactive
CN1C(=O)c2ccccc2NC(=O)C1Cc1ccccc1 (centres undefined),Potency,[1],inactive
same,outcome,[2],inactive
same,outcome,[3],inactive
Cc1c(Cl)cccc1S(=O)(=O)Nc1nc(CC(=O)N2CCN(C)CC2)cs1,Potency,[1],inactive
same,Potency,[4],inactive
same,outcome,[3],inactive
CN1C(=O)c2ccccc2NC(=O)[C@]12O[C@@H]2c1ccccc1,Potency,[1],inactive
same,outcome,[2],inactive
same,outcome,[3],inactive
CCCCCOc1cc2c(cc1-c1cc(/C=C/C(=O)O)ccc1O)C(C)(C)CCC2(C)C,Potency,[4],inactive
same,outcome,[2],inactive
COC(=O)C1(C)CCC(O)C2(C)c3cc(O)c(C(C)C)cc3C(O)C(OC(C)=O)C12 (centres undefined),Potency,[1],inactive
same,outcome,[2],inactive
COC(=O)C12C(=O)C(C)(O)C(=O)C1(C)C(C)=CC1C34CCC(OC3=O)C(C)(CO)C4CCC12C (centres undefined),Potency,[4],2.6 µM (active)
same,outcome,[2],inactive
Clc1ccc(OCC2=NCCN2)cc1Cl,Potency,[4],inactive
same,outcome,[2],inactive
same,outcome,[3],inactive
COc1cc(C)[nH]c(=O)c1CNC(=O)c1c(C)n([C@H](C)C2CCOCC2)c2ccccc12,Potency,[1],inactive
same,Potency,[4],inactive
same,outcome,[2],inactive
same,Z-AUC,[5],0.466 (inactive)
same,Z-AUC,[5]; measured here: PEO1 parental Z-AUC,0.504
same,Z-AUC,[5]; measured here: PEO4 Z-AUC,0.135
C=C(CO)C(=O)O[C@H]1C/C(C)=C/CC/C(CO)=C/[C@H]2OC(=O)C(=C)[C@H]12,Potency,[4],inactive
same,outcome,[2],inactive
same,outcome,[3],inactive
O=C1C[C@@H]2OCC=C3CN4CC[C@]56c7ccccc7N1[C@H]5[C@H]2[C@H]3C[C@H]46,Potency,[4],inactive
same,outcome,[2],inactive
same,outcome,[3],inactive
O=C(O)c1ccnc2cc(C(OCCN3CCCCC3)c3ccccc3Cl)[nH]c12 (centres undefined),Potency,[4],inactive
same,outcome,[2],inactive
CO[C@@H]1[C@H](O)[C@@H](O[C@@H]2C[C@H]3CC[C@@H]4C(CC[C@]5(C)[C@@H](C6=CC(=O)OC6)CC[C@]45O)[C@@]3(C)[C@H](O)C2)O[C@H](C)[C@@H]1O[C@@H]1O[C@H](CO)[C@@H](O)[C@H](O)[C@H]1O (some centres undefined),Potency,[4],inactive
same,outcome,[2],inactive
COC1=CC(=O)O[C@@H](/C=C/c2ccccc2)C1,Potency,[1],inactive
same,Potency,[4],inactive
same,outcome,[2],inactive
same,outcome,[3],inactive
same,outcome,[6],inactive
same,outcome,[7],inactive
same,Potency,[8],14.1 µM (active)
same,outcome,[9],inactive
same,outcome,[10],inactive
same,max response,[11],-0.203% (inactive)
same,outcome,[12],inactive
same,outcome,[13],inactive
same,outcome,[14],inactive
same,outcome,[15],inactive
COc1cc(C(=O)O[C@H]2[C@@H]3C=CO[C@@H](O[C@@H]4O[C@H](CO)[C@@H](O)[C@H](O)[C@H]4O)[C@@H]3[C@@]3(CO)O[C@@H]23)ccc1O,Potency,[1],inactive
same,outcome,[2],inactive
same,outcome,[3],inactive
C[C@H]1C(=O)O[C@H]2[C@H](O)[C@]34C5OC(=O)[C@]3(O[C@@H]3OC(=O)[C@H](O)C34[C@H](C(C)(C)C)[C@H]5O)C12O (some centres undefined),Potency,[4],inactive
same,outcome,[2],inactive
same,outcome,[3],inactive
COC1CC(=O)C23C(=O)NC(CC(C)C)C2C(C)=C(C)C(OO)C3/C=C(\C)CCC(O)C1O (centres undefined),Potency,[1],inactive
same,outcome,[2],inactive
same,outcome,[3],inactive
C/C=C(\C)C(=O)OC1CC2C(CC=C3CC(OC4CC(OC)C(OC5CC(OC)C(OC6OC(C)C(OC7OC(CO)C(O)C(O)C7O)C(OC)C6O)C(C)O5)C(C)O4)CCC32C)C2(O)CCC(C(C)=O)C12C (centres undefined),outcome,[1],inactive [at 11.6 µM]
same,"activity change, negative = thiol reactive",[4],19.1% [at 11.5 µM] (inactive)
same,"activity, negative = inhibition",[2],4.82% [at 11.6 µM] (inactive)
same,redox activity (% of DA3003),[3],4.57% [at 11.5 µM] (inactive)
CN1[C@@H]2CC[C@H]1CC(OC(=O)C1C=Nc3ccccc31)C2 (some centres undefined),Potency,[4],inactive
same,outcome,[2],inactive
same,outcome,[3],inactive
CN1CCC[C@@H]1Cc1c[nH]c2ccc(Nc3ncccc3[N+](=O)[O-])cc12,Potency,[1],inactive
same,Potency,[4],1.68 µM (active)
same,outcome,[3],inactive
CC1=CC2/C=C(\C)CCC(O)C3OC(C)(C)OC3CC(=O)OC23C(=O)NC(CC(C)C)C3C1C (centres undefined),Potency,[1],inactive
same,outcome,[2],inactive
same,outcome,[3],inactive
N#CC(OC1OC(COC2OC(CO)C(O)C(O)C2O)C(O)C(O)C1O)c1ccccc1 (centres undefined),Potency,[1],inactive
same,Potency,[4],inactive
same,outcome,[2],inactive
same,outcome,[3],inactive
COCC1OC(=O)c2coc3c2C1(C)C1=C(C3=O)C2CCC(=O)C2(C)CC1O (centres undefined),Potency,[1],inactive
same,outcome,[2],inactive
same,outcome,[3],inactive
CCN1C[C@]2(COC)[C@H](O)C[C@H](OC)[C@]34[C@@H]5C[C@]6(O)[C@H](OC(=O)c7ccccc7)[C@@H]5[C@@](O)([C@H]([C@H](OC)[C@H]23)[C@@H]14)[C@@H](O)[C@@H]6OC,Potency,[1],inactive
same,Potency,[4],inactive
same,outcome,[2],inactive
same,outcome,[3],inactive
CC(C)=C1CC[C@]23CO[C@H](C2)[C@@](O)(C(=O)O)CCC13 (some centres undefined),Potency,[4],inactive
same,outcome,[2],inactive
same,outcome,[3],inactive
C[C@@H]1C(=O)O[C@H]2[C@H](O)[C@@]34[C@@H]5OC(=O)[C@@]3(O[C@@H]3OC(=O)[C@@H](O)[C@@]34[C@H](C(C)(C)C)[C@H]5O)[C@@]12O,outcome,[2],inactive
same,outcome,[3],inactive
CC1=C2C(=O)C3[C@@H](CC=C4C[C@@H](O)CC[C@@]43C)[C@@H]2CC[C@]12O[C@@H]1C[C@H](C)CN[C@H]1[C@H]2C (some centres undefined),Potency,[4],inactive
same,outcome,[2],inactive
same,outcome,[3],inactive
